These results are taken from the supplement of paper PMC3414501.

The structures appear in SMILES notation. Where a name gives a salt, the structure may show the parent alone.

Assay [1] relates to S. cerevisiae SK1 pCDA2-eGFP (USY613), sporulating. The experiment in a line: CDA2-GFP sporulation assay sensitivity score (z-score vs DMSO controls); higher = stronger inhibition of sporulation, active = hit call of the paper.
Assay [2] relates to S. cerevisiae NKY1551 his4x/his4B, sporulating. Put plainly: HIS4 meiotic recombination assay sensitivity score (z-score vs DMSO controls); higher = stronger inhibition of sporulation/recombination, active = hit call of the paper.
The subject of assay [3] is S. cerevisiae AD1-9 (efflux-pump deficient), vegetative growth in YPD. The experiment in a line: growth sensitivity score (doubling time z-score vs DMSO controls); higher = slower growth, strongly negative scores also mark growth inhibition (complete suppression), active = hit call of the paper. The procedure, abridged: (§1)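 Saccharomyces cerevisiae strains BY4741 and AD1-9 were seeded in rich medium in microtiter plates at an OD600 of 0.065. Compounds were added at a 1:100 dilution of DMSO stock. Optical density was read every 15 min for 24 hours on a Tecan GENios reader. Average doubling time was the time taken to reach a set generation point divided by generation number, and the growth sensitivity score was (compound mean − DMSO-control mean)/DMSO-control SD, using eight DMSO controls per experiment.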

For assay [4], the system named is S. cerevisiae BY4741 (wild-type), vegetative growth in YPD. The description is as above. The procedure, abridged:
as §1
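Throughout, for CDA2-GFP sporulation assay sensitivity score (z-score vs DMSO controls): active if sensitivity score above 5.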
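Throughout, for HIS4 meiotic recombination assay sensitivity score (z-score vs DMSO controls): active if sensitivity score above 5.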

As for `CC(C)(C)NC(=O)[C@@H]1C[C@@H]2CCCC[C@@H]2CN1C[C@@H](O)[C@H](Cc1ccccc1)NC(=O)[C@H](CC(N)=O)NC(=O)c1ccc2ccccc2n1` [Saquinavir mesylate] (stock concentration (mM, diluted 1:100): 8.8), the “CDA2-GFP sporulation assay sensitivity score” value in assay [1] was -0.34 (inactive). The “HIS4 meiotic recombination assay sensitivity score” value in assay [2] was -1.67 (inactive). Also, the growth sensitivity score in assay [3] was -2.2; in assay [4], 2.5 (active).

For the molecule `CC(C)/N=c1\cc2n(-c3ccc(Cl)cc3)c3ccccc3nc-2cc1Nc1ccc(Cl)cc1` [Clofazimine] (stock concentration (mM, diluted 1:100): 10), the “CDA2-GFP sporulation assay sensitivity score” value in assay [1] is 0.66 (inactive). Further, the “HIS4 meiotic recombination assay sensitivity score” value in assay [2] is -1.5 (inactive). Besides, the growth sensitivity score in assay [3] was 108 (active); in assay [4] it was 61.3 (active).

On to `CC(=O)SCC(Cc1ccccc1)C(=O)NCC(=O)OCc1ccccc1` (centres undefined) [Acetorphan] (stock concentration (mM, diluted 1:100): 10), for which the “CDA2-GFP sporulation assay sensitivity score” value in assay [1] was 0.9 (inactive). The “HIS4 meiotic recombination assay sensitivity score” value in assay [2] is 1.65 (inactive). Besides, the growth sensitivity score in assay [3] is 22.1 (active); in assay [4] it was 0.93 (inactive).

`CCCN[C@H]1CCc2nc(N)sc2C1` [Pramipexole] (stock concentration (mM, diluted 1:100): 10): in assay [1], the “CDA2-GFP sporulation assay sensitivity score” value is -1.03 (inactive). Moreover, in assay [2], the “HIS4 meiotic recombination assay sensitivity score” value is -2.92 (inactive). The growth sensitivity score in assay [3] is 51 (active); in assay [4], -0.06 (inactive).

Regarding `CC(Cc1ccccc1)(NC(=O)CN)c1ccccc1` (centres undefined) [Remacemide] (stock concentration (mM, diluted 1:100): 10), the “CDA2-GFP sporulation assay sensitivity score” value in assay [1] was 2.76 (inactive). Also, the “HIS4 meiotic recombination assay sensitivity score” value in assay [2] was -1.04 (inactive). The results for the growth sensitivity score in assay [3] and in assay [4] were 4.61 (active) and -0.78 (inactive), respectively.

`CCN1CCCC1CNC(=O)c1cc(S(=O)(=O)CC)c(N)cc1OC` (centres undefined) [Amisulpride] (stock concentration (mM, diluted 1:100): 10): the “CDA2-GFP sporulation assay sensitivity score” value in assay [1] was -0.38 (inactive). Further, the “HIS4 meiotic recombination assay sensitivity score” value in assay [2] is -0.66 (inactive). Besides, the growth sensitivity score was -0.73 (inactive) in assay [3] and -0.22 (inactive) in assay [4].

Take `C=CC[C@@H]1/C=C(\C)C[C@H](C)C[C@H](OC)[C@H]2O[C@@](O)(C(=O)C(=O)N3CCCC[C@H]3C(=O)O[C@H](/C(C)=C/[C@@H]3CC[C@@H](O)[C@H](OC)C3)[C@H](C)[C@@H](O)CC1=O)[C@H](C)C[C@@H]2OC` [Tacrolimus] (stock concentration (mM, diluted 1:100): 10): the “CDA2-GFP sporulation assay sensitivity score” value in assay [1] was 0.75 (inactive). Further, the “HIS4 meiotic recombination assay sensitivity score” value in assay [2] is -0.77 (inactive). For the same molecule, the growth sensitivity score in assay [3] is 20.9 (active); in assay [4], 12 (active).

For the molecule `COc1cccc2c1C(=O)c1c(O)c3c(c(O)c1C2=O)C[C@@](O)(C(=O)CO)C[C@@H]3O[C@H]1C[C@H](N)[C@H](O)[C@H](C)O1` [Doxorubicin hydrochloride] (stock concentration (mM, diluted 1:100): 9.4), in assay [1], the “CDA2-GFP sporulation assay sensitivity score” value was 0.3 (inactive). In addition, the “HIS4 meiotic recombination assay sensitivity score” value in assay [2] is -0.73 (inactive). For the same molecule, the growth sensitivity score was 83.6 (active) in assay [3] and 51 (active) in assay [4].

On to `CC(C(=O)O)c1ccc(CC2CCCC2=O)cc1` (centres undefined) [Loxoprofen sodium] (stock concentration (mM, diluted 1:100): 9.1), for which the “CDA2-GFP sporulation assay sensitivity score” value in assay [1] was -0.04 (inactive). In addition, the “HIS4 meiotic recombination assay sensitivity score” value in assay [2] was -0.15 (inactive). In addition, the growth sensitivity score in assay [3] was -0.52 (inactive); in assay [4], -0.61 (inactive).

For the molecule `COC(=O)C1=C(C)NC(C)=C(C(=O)OC2CCCN(Cc3ccccc3)C2)C1c1cccc([N+](=O)[O-])c1` (centres undefined) [Benidipine hydrochloride] (stock concentration (mM, diluted 1:100): 6), the “CDA2-GFP sporulation assay sensitivity score” value in assay [1] is 4.32 (inactive). The “HIS4 meiotic recombination assay sensitivity score” value in assay [2] was -1.2 (inactive). For the same molecule, the growth sensitivity score in assay [3] was -3.4; in assay [4], 1.95 (inactive).

As to `O=C(O)CCNC(=O)c1ccc(/N=N/c2ccc(O)c(C(=O)O)c2)cc1` [Balsalazide] (stock concentration (mM, diluted 1:100): 10), in assay [1], the “CDA2-GFP sporulation assay sensitivity score” value is 1.1 (inactive). In assay [2], the “HIS4 meiotic recombination assay sensitivity score” value was -1.14 (inactive). Moreover, the results for the growth sensitivity score in assay [3] and in assay [4] were -1.86 (inactive) and -1.09 (inactive), respectively.

Turning to `CNC(=N)NCCC[C@H](N)C(=O)O` [omega-N-Methylarginine] (stock concentration (mM, diluted 1:100): 9.3), the “CDA2-GFP sporulation assay sensitivity score” value in assay [1] is 1.34 (inactive). Also, in assay [2], the “HIS4 meiotic recombination assay sensitivity score” value was -0.29 (inactive). For the same molecule, the growth sensitivity score was -3.59 in assay [3] and -0.56 (inactive) in assay [4].

For the molecule `Nc1ccn([C@@H]2O[C@H](CO)[C@@H](O)[C@@H]2O)c(=O)n1` [Cytarabine] (stock concentration (mM, diluted 1:100): 10), the “CDA2-GFP sporulation assay sensitivity score” value in assay [1] is -0.45 (inactive). In assay [2], the “HIS4 meiotic recombination assay sensitivity score” value is -0.49 (inactive). The values for the growth sensitivity score in assay [3] and in assay [4] were -2.83 and -0.01 (inactive), respectively.

As to `Nc1nc2ccc(Cl)cc2c2nc(-c3ccco3)nn12` (stock concentration (mM, diluted 1:100): 10), the “CDA2-GFP sporulation assay sensitivity score” value in assay [1] is -3.14 (inactive). In addition, the “HIS4 meiotic recombination assay sensitivity score” value in assay [2] is -0.12 (inactive). Besides, the growth sensitivity score was 17.6 (active) in assay [3] and 5.26 (active) in assay [4].

Regarding `Cc1[nH]c(=O)c(C#N)cc1-c1ccncc1` [Milrinone] (stock concentration (mM, diluted 1:100): 10.1), the “CDA2-GFP sporulation assay sensitivity score” value in assay [1] is -1.34 (inactive). Besides, the “HIS4 meiotic recombination assay sensitivity score” value in assay [2] is -0.23 (inactive). The growth sensitivity score in assay [3] is -2.83; in assay [4] it was -0.97 (inactive).

Consider `CCOC(=O)c1ccc(OC(=O)CCCCCNC(=N)N)cc1` [Gabexate mesylate] (stock concentration (mM, diluted 1:100): 7.7), for which the “CDA2-GFP sporulation assay sensitivity score” value in assay [1] is 2.43 (inactive). Moreover, the “HIS4 meiotic recombination assay sensitivity score” value in assay [2] was 2.41 (inactive). Also, the growth sensitivity score in assay [3] was 10.8 (active); in assay [4] it was 1.03 (inactive).
